Reference: PMC13494018

Sequence of CD276, Q5ZPR3 (Q5ZPR3 whole entry): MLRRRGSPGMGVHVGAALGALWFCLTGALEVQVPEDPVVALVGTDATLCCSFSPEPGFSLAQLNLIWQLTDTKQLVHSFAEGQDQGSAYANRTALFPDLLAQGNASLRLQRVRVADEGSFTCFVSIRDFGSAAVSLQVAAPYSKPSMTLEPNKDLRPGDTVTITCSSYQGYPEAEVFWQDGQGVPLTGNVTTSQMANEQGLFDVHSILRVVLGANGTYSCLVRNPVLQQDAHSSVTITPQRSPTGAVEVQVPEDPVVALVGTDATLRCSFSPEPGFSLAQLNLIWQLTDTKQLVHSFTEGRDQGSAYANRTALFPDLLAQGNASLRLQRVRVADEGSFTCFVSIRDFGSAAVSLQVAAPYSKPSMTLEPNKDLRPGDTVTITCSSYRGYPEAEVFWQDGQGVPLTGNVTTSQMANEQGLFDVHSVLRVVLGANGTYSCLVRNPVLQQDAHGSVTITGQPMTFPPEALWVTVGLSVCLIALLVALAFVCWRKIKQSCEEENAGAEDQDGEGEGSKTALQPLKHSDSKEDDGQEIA
Sequence of VTCN1, Q7Z7D3 (Q7Z7D3 whole entry): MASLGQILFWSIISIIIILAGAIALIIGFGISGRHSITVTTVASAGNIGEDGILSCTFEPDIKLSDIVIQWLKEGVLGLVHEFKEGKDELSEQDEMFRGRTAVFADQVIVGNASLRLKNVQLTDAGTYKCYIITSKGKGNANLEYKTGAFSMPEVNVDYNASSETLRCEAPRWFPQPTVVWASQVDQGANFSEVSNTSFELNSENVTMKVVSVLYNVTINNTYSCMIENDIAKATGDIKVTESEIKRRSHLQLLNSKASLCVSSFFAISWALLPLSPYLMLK

| Binder | binding in a display sort (VTCN1, Q7Z7D3) | binding in a display sort (CD276, Q5ZPR3) |
| --- | --- | --- |
| design_376_bf9d4634-8475-4fdb-a175-1db49a23bdcd_1821_dldesign_0_cycle1_af2pred (protein) SNVKEANKKIDEATKLLVDARKAVYEKGKAAGPEVAAGAQKIIAGAVRGDVAPALADTPEVAALAKQMQAALDKAEKLENEAVKLLS | not found (inactive) | – |
| design_376_bf9d4634-8475-4fdb-a175-1db49a23bdcd_1417_dldesign_0_cycle1_af2pred (protein) MEEDEKKVEEVKKRGKEVAEKAKKSTPEEAEELRKEFTRYAAEVGGKASPEARNKIQEIRAEANGEIALAIIKKK | not found (inactive) | – |
| design_376_bf9d4634-8475-4fdb-a175-1db49a23bdcd_538_dldesign_0_cycle1_af2pred (protein) EAAELAALKAAGKAMAAVVKAADPALGAKVAATVEAGAKGTPAEFKKALQDAIGAVLLENPEAGRAAAKAAKDTYKAAKAA | not found (inactive) | – |
| design_376_bf9d4634-8475-4fdb-a175-1db49a23bdcd_1228_dldesign_0_cycle1_af2pred (protein) DAALKALATKLQEEGLAWADKAYEAMQIIDPKEAPKVASDILRDFARANKLYAEDPAKGAAALAAARAKVEAIVALAKKVS | not found (inactive) | – |
| design_376_bf9d4634-8475-4fdb-a175-1db49a23bdcd_302_dldesign_0_cycle1_af2pred (protein) GEAEKEKLKKEIYKLYREERKKVAEAIKKGKEEGKEALEKAEKALEEKAKEAAKYPEAAQLALQYKEALKEYYEMASK | not found (inactive) | – |
| design_376_bf9d4634-8475-4fdb-a175-1db49a23bdcd_131_dldesign_0_cycle1_af2pred (protein) DLEEELKKLIEKALKGNLEEALKALDEAVKLVEEKLSKTTADTAKEIAKAGKENAKKAETEEEARKNIAKALKTIKRIALLDAE | not found (inactive) | – |
| design_376_bf9d4634-8475-4fdb-a175-1db49a23bdcd_1182_dldesign_0_cycle1_af2pred (protein) EEEEKQKVKEEAAKNVEEAVEAAGELIAKHPELREKAYKLRKEAIRLSQEAGKAAEKDLEEGKKYLEESKEKVKEIKKLAEE | not found (inactive) | – |
| design_376_bf9d4634-8475-4fdb-a175-1db49a23bdcd_214_dldesign_0_cycle1_af2pred (protein) MELLKEAEKYAKEAKEYAEKALKEPEKAEEYVKKAAEYVAKLYELAAEAYRLDKELGKKAKKLAKEARKEVKEKYKEAKK | not found (inactive) | – |
| design_376_bf9d4634-8475-4fdb-a175-1db49a23bdcd_110_dldesign_0_cycle1_af2pred (protein) VEELVEKVKKETAKKVWESTDLSAEEKEKVADELEALAKELAKISPEAAKAAKKAAAVVKRFAEDEKKAE | not found (inactive) | – |
| design_376_bf9d4634-8475-4fdb-a175-1db49a23bdcd_1020_dldesign_0_cycle1_af2pred (protein) MGKKIHDVVKKAAEEARKAAEKAGADGELVRKAAYTAGWYYIAGDEEEAKKIVELAKKAEPKFAKTVEELMKKALEAAKKALEE | not found (inactive) | – |
| design_376_bf9d4634-8475-4fdb-a175-1db49a23bdcd_370_dldesign_0_cycle1_af2pred (protein) SLGKKLSEALRKAVRAARKAVEYMKAGDEENAEKYYKEAKEYAKELPEDVRNFVLNTMEKKIEEAKKEYA | not found (inactive) | – |
| design_376_bf9d4634-8475-4fdb-a175-1db49a23bdcd_1330_dldesign_0_cycle1_af2pred (protein) AVEEKLKEYTKKAEEYIEKLEKLDPEKAKELRKELEEAKKLTPEEALKKVKEIAAKASEAYYQAKAEEDAKK | not found (inactive) | – |
| design_376_bf9d4634-8475-4fdb-a175-1db49a23bdcd_1609_dldesign_0_cycle1_af2pred (protein) AKEEARELAEKAYEAAKSTSEDLREDVEKDGIGPKAVKSISDNMIEWIEKVHEEVKVDEEAHKIAEEAIKYAKEEGEKNIELAKKR | not found (inactive) | – |
| design_376_bf9d4634-8475-4fdb-a175-1db49a23bdcd_1567_dldesign_0_cycle1_af2pred (protein) SAEEEIKKKAKELEKAGAAALFELADASKEEAPKYAAKIDKAIADLKALGKAATPELGKELFAKADKLQATRDRIMEDIES | not found (inactive) | – |
| design_376_bf9d4634-8475-4fdb-a175-1db49a23bdcd_487_dldesign_0_cycle1_af2pred (protein) DIKEELKKLAEEVKKLAKEVAELSKKDKEEAKVKAEEAEKLAEKALELAVKAIKEDEEAREVAHEAITEAFYALSVADAAK | not found (inactive) | – |
| design_376_bf9d4634-8475-4fdb-a175-1db49a23bdcd_746_dldesign_0_cycle1_af2pred (protein) MEKAEEMGERLIEAVKESPEKAREVAEEMVRRAKEGDVEEAAAIAQAVAEAYAVAVKENKEAAEIVREALREVQEIGRKKR | not found (inactive) | – |
| design_376_bf9d4634-8475-4fdb-a175-1db49a23bdcd_1727_dldesign_0_cycle1_af2pred (protein) STEEAIKKALEMAEKIAKATPETGAEATKIRDELLEYIAEFAEKGTVEGTKAVAEALREQAEKASPEAAKSLRAAARFAEALAKAKA | not found (inactive) | – |
| design_376_bf9d4634-8475-4fdb-a175-1db49a23bdcd_1192_dldesign_0_cycle1_af2pred (protein) GTEKTKKISDHLRKAVSAAKKAVAIAKKAGIGEEMQKTFSELRDAVVDGDLEKAKEYAKKLLELGKKVPEAYEYAKEAAEEALKAVE | not found (inactive) | – |
| design_376_bf9d4634-8475-4fdb-a175-1db49a23bdcd_1294_dldesign_0_cycle1_af2pred (protein) SVKENTKEAAKKLEEKYGAEFAKIGPEYAAKMAAAAKEAAKKPTSADAIILMRDAYDELKKEADAALAAA | not found (inactive) | – |

| Binder | binding in a display sort (VTCN1, Q7Z7D3) | binding in a display sort (CD276, Q5ZPR3) |
| --- | --- | --- |
| design_623_6e2e8b1f-5d9a-4413-9869-27a184816b12_2213_dldesign_0_cycle1_af2pred (protein) AVEELLAKAKEYAAKLKELADDLEAAKALATEKREDIGQVIMAAAIVAATESPEVAARAREVQRHAWSLQR | – | not found (inactive) |
| design_376_bf9d4634-8475-4fdb-a175-1db49a23bdcd_1125_dldesign_0_cycle1_af2pred (protein) VEEAAKKAKEKVKEVAEKATKEAPETADIAKALAENAEKKIDELAKKGAPKEALEKAAEKAIKTIKAVKKSALELK | not found (inactive) | – |
| design_623_6e2e8b1f-5d9a-4413-9869-27a184816b12_2207_dldesign_0_cycle1_af2pred (protein) NPKVEELREEVRRLIAELARAGVAGTPEIAATVGAAIEQALKLLGESRETGEESLKEAIKIVKEALKAAA | – | not found (inactive) |
| design_623_6e2e8b1f-5d9a-4413-9869-27a184816b12_2491_dldesign_0_cycle1_af2pred (protein) TAKALAAAVEKAKELAAIVAEVQGDGAFGAAMVNTLANYAAAAGVPQALVDRARAAAKEALASADGAKVALAELKALAAEFKAA | – | not found (inactive) |
| design_376_bf9d4634-8475-4fdb-a175-1db49a23bdcd_800_dldesign_0_cycle1_af2pred (protein) AKAELEKLKKEAAKHRQEMYFYGKASAKLGPKYKAEYEEHYAKALEAAKKIKELDPEEGKKYEEIVLKTKKRLEKEL | not found (inactive) | – |
| design_376_bf9d4634-8475-4fdb-a175-1db49a23bdcd_869_dldesign_0_cycle1_af2pred (protein) REAALAAGAARLEAALAASPAAPAAAAALRAALEAGADAADVILAVQDVLAEAGAAKEDLSAAAKAAAEAVRLYS | not found (inactive) | – |
| design_376_bf9d4634-8475-4fdb-a175-1db49a23bdcd_737_dldesign_0_cycle1_af2pred (protein) MAREKQIKLYGESLLEIAIESAVAAIKKYEDAYKIIKELSEKRAKKAEEAGDKEMGEKIKKIGKEIAELAEKDKEKALEYAKKL | not found (inactive) | – |
| design_376_bf9d4634-8475-4fdb-a175-1db49a23bdcd_502_dldesign_0_cycle1_af2pred (protein) GKKEKALKELEKLKKEAEELEEEGKKAGPKAYQEAGSMLIKIESALSAAKKGDEEEAEKAAKKAKEAYEKGKEKVTKLIKEEKAKKE | not found (inactive) | – |
| design_376_bf9d4634-8475-4fdb-a175-1db49a23bdcd_1797_dldesign_0_cycle1_af2pred (protein) AADEAKAKAKAALDAAAAAAAKVDPKKAPEVKARAAKAKATLDKLYADFKDDPEIATEVANIFLKGAEALLKEIKAA | not found (inactive) | – |
| design_376_bf9d4634-8475-4fdb-a175-1db49a23bdcd_661_dldesign_0_cycle1_af2pred (protein) SENIKKLSDARNEAIKYLREAVKLAGEEIKEEAAKAIELIGDLEKIPEALEEIEKAIKLAEKVENAEEVKKLLKKAKESAEEALKLS | not found (inactive) | – |
| design_376_bf9d4634-8475-4fdb-a175-1db49a23bdcd_69_dldesign_0_cycle1_af2pred (protein) ANKEEVDAAADAISEAFRLAREYVLKEGLDPKEVANKLIQGLDDIEYGLALGEELEKDPASAEAGKALKKAAELLAKI | not found (inactive) | – |
| design_376_bf9d4634-8475-4fdb-a175-1db49a23bdcd_888_dldesign_0_cycle1_af2pred (protein) GVVEKAKKISEAVRAEHKAKATTKLAKADPSQAAAAKAAAEEAKKAAEKAEEADKETAKAAKAAGKEAEAAAKA | not found (inactive) | – |
| design_376_bf9d4634-8475-4fdb-a175-1db49a23bdcd_1019_dldesign_0_cycle1_af2pred (protein) ILKEFAKLVSEAIKKATKADGLNGADIVWKEAEKSFKEVKEALKKGEEEAKKALEKAKERLEKAVEEAKKRGEA | not found (inactive) | – |
| design_376_bf9d4634-8475-4fdb-a175-1db49a23bdcd_541_dldesign_0_cycle1_af2pred (protein) EEEAKKLVEKAKEKLKKAKETAKNGTAEEAAKTAKEVFKEAREYGKKLKKKGYDEEYVKKIAEYAHEAAEIYAEESNKV | not found (inactive) | – |
| design_376_bf9d4634-8475-4fdb-a175-1db49a23bdcd_377_dldesign_0_cycle1_af2pred (protein) GEEVEKLYKELIKAGKEADKALELAVKIGKVDSETLQILGEASIYADNPELAKGLAERDPEKAKERIKETKKAVEEVKKLYKEYK | not found (inactive) | – |
| design_376_bf9d4634-8475-4fdb-a175-1db49a23bdcd_425_dldesign_0_cycle1_af2pred (protein) DEEDEKNLEKVKRIYERAKELAKEGLEAIKKGTSKTKALYGAAKLERAAEAAKAASGGKHKEEMKKIAEESKKLAKELEEASKTY | not found (inactive) | – |
| design_376_bf9d4634-8475-4fdb-a175-1db49a23bdcd_1553_dldesign_0_cycle1_af2pred (protein) HEEAEKAIEKAKEYFKELVKELEKLDPKAGAKMKELAEKGKKVLERMKEYSPEDVKETAESIMKGAEKEFEKLKKEAEA | not found (inactive) | – |
| design_376_bf9d4634-8475-4fdb-a175-1db49a23bdcd_232_dldesign_0_cycle1_af2pred (protein) EKEKLEKIVEEIKKYVEEAKELAKGDISSQSKAVSLLHKAFSLAGKAIGKEAKELEDKMLNAETMEEAVKIGEELYEKFSKIAKA | not found (inactive) | – |
| design_376_bf9d4634-8475-4fdb-a175-1db49a23bdcd_604_dldesign_0_cycle1_af2pred (protein) SVAAITAHAEALARKAVADPANAAAYLSEARDYVLTNGDAEALRAAADVLRALGAKAPGGAAFAAAARILERAAEDIEKA | not found (inactive) | – |
